aGlu spleen mod = inhibits or activates alpha-glucosidase in human spleen homogenate | P10253 | human spleen homogenate, 4-MU-alpha-glucoside fluorescence | Potency, µM (highest dose often 79.9 µM), without a hit: at the highest dose activity change, negative = inhibition, hits mostly inhibitors | hit rate 0.006% among 240,000 | AID 2112;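 further: potency means the concentration at half of the fitted maximal effect; 0% = enzyme with vehicle and -100% = no enzyme basal signal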
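Enzyme source: human spleen homogenate, 1 ug/well. Buffer 50 mM citric acid/K phosphate pH 5.0, 0.01% Tween-20. 4-MU-alpha-glucoside 1 mM; 37 C x 40 min; NaOH/glycine stop; fluorescence.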
GAA glycogen mod = alters human alpha-glucosidase cleavage of glycogen | recombinant GAA, glycogen substrate, Amplex Red glucose oxidase fluorescence | Potency, µM (highest dose often 76.4 µM), for inactives: at the highest dose activity change, negative = inhibition, hits mostly inhibitors | hit rate 0.38% among 300,000 | AID 2100;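 further: potency means the concentration at half of the fitted maximal effect; 0% = full enzyme reaction and -100% = no-enzyme basal signal; the screen sought inhibitors and activators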
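Recombinant human enzyme (4 nM); glycogen substrate; 37 C, 40 min, pH 5.0. Readout: coupled glucose oxidase/Amplex Red fluorescence.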
aGal spleen mod = inhibits or activates alpha-galactosidase in human spleen homogenate | human spleen homogenate, 4MU-alpha-Gal fluorescence, 40 min | Potency, µM (doses to about 80 µM), for inactives: at the highest dose activity change, negative = inhibition, hits mostly inhibitors | P06280 | hit rate 0.008% among 240,000;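 further: potency means the concentration at half of the fitted maximal effect; 0% = enzyme with vehicle and -100% = no enzyme basal signal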
Target sequence (P06280 32-429 limits assumed): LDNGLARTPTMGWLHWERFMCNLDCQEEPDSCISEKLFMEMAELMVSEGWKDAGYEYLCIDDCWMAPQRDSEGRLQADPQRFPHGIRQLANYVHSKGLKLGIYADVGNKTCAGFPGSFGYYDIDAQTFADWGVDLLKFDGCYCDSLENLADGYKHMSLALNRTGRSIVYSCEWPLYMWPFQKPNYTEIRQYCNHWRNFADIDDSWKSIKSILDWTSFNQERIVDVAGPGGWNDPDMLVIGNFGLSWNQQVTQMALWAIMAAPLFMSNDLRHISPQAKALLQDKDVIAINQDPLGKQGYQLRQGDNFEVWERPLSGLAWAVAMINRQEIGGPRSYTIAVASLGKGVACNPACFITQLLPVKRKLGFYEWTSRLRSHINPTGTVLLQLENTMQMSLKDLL
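Human spleen homogenate (1 ug) was the enzyme source, with 4-methylumbelliferyl-alpha-D-galactopyranoside (1 mM final) in pH 5.0 citrate buffer with 0.01% Tween-20. Compounds were titrated; after 40 min at 37C, NaOH/glycine stop, 4-MU fluorescence read; AC50 from Hill fits.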
GAA inh = blocks human lysosomal alpha-glucosidase; purified human GAA, 4-MU-alpha-glucoside fluorescence; hit rate 0.005% among 200,000; Potency, µM (series often up to 76.9 µM), inactives show at the top dose activity change, negative = inhibition, most hits filed as inhibitors; P10253;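 further: potency means the concentration at half of the fitted maximal effect; plate controls were uninhibited enzyme wells for no effect and no-enzyme background for full effect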
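Endpoint fluorogenic read: 20 min room-temperature reaction of 4 nM human alpha-glucosidase with 400 uM 4-methylumbelliferyl-alpha-D-pyranoside, pH 5.0, quenched with 1M NaOH/1M glycine pH 10. AC50 from Hill modeling.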
GLA inh pH 4.5 = alpha-galactosidase A (human) inhibition, pH 4.5; purified enzyme, 4-MU-alpha-Gal fluorescence, pH 4.5; P06280; activity change, negative = inhibition, % at 105 µM; 230,000 tested, under 10 active;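 further: 0% = full activity with enzyme and -100% = basal without enzyme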
Active calls of the source: *; ? = inconclusive; · = not tested or not shown; [ ] = remark or other dose. The list is not random: actives were taken first. Their share in the collection is about 0.4%. The call rests on the fitted dose curve; in most records, active means well fitted curve in the direction sought with a large enough effect; inconclusive means small, poorly fitted or top-dose-only effect, or another doubt; inactive means no such curve, though single readings can be large; an effect the other way counts as inactive or inconclusive.

SMILES	aGlu spleen mod	GAA glycogen mod	aGal spleen mod	GAA inh	GLA inh pH 4.5
C/C(=N\Nc1nc2ccccc2[nH]1)c1ccc2c(c1)OCCO2	1%	50µM*	2%	-7%	-2
Cc1ccc(F)cc1-c1ccc(C(=O)N=C(N)N)o1	7%	·	7%	·	·
CN1c2ccccc2C(C)(C)C12C=Nc1c(cc(N3CCOCC3)c3ccccc13)O2 (stereo not given)	3%	-22%	9%	5%	-15
CC1=Nc2ccccc2N=C(N)C1c1ccccc1 (stereo not given)	5%	16µM*	9%	3%	3
COc1cc(OC)c(OC)cc1CNc1cc(C)ccc1OC	7%	11µM*	11%	-13%	2
CCOC(=O)NC1(NC(C)C)Oc2ccccc2O1	-3%	11%	2%	-8%	-5
O=c1cnc2cncnc2n1Cc1ccc(F)cc1	-9%	·	1%	·	·
COc1ccccc1CNc1ncnc2ccc(-c3ccccc3OC)cc12	-5%	·	-2%	·	·
Cc1c(NC(=O)Nc2ccc(Cl)cc2Cl)c(=O)n(-c2ccccc2)n1C	0%	-9%	4%	6%	0
Oc1ccc(Br)cc1/C=N/Nc1ncc(-c2ccccc2)cn1	1%	5%	3%	2%	-1
COc1ccc(-c2nc3cc(C)ccn3c2NCc2ccc3c(c2)OCO3)cc1	-4%	?	0%	?	3
O=c1[nH]ncc(N/N=C\c2ccc(O)cc2O)c1Cl	-11%	2.5µM*	-1%	-10%	-13
O=S(=O)(Nc1ccccc1O)c1ccc(Cl)nc1	-3%	20µM*	-2%	·	-5
CC(=O)Nc1cc(C(C)C)c(O)c(C(C)C)c1	-6%	11µM*	-1%	-8%	-15
O=C1NC(=O)C(Cc2ccc(OCCN3COc4ccccc4C3=O)cc2)S1 (stereo not given)	-4%	·	4%	·	·
CC1=NNC(=O)C1CC(=O)N/N=C/C(Br)=C/c1ccccc1 (stereo not given)	12%	?	14%	·	0
COc1ccc(C2=Nn3c(nnc3-c3cc(OC)ccc3OC)SC2)c(OC)c1	-19%	·	4%	·	·
OCC1CCCN(C(=S)Nc2ccc(OC(F)F)cc2)C1 (stereo not given)	-7%	12%	2%	3%	-1
NNC(=O)c1cc2sccc2s1	-2%	25µM*	-7%	2%	-8
Cc1ccccc1Nc1c(N)c(=O)oc2ccccc12	-4%	18µM*	-2%	3%	-7
COc1ccc(C(=O)CN2C(=O)c3ccccc3S2(=O)=O)cc1	0%	-5%	9%	·	-8
COc1ccc2c(c1)c(C(=O)N/N=C/c1ccc(O)c(O)c1)c(C)n2C	-23%	32µM*	-17%	-9%	-6
Nc1cc(C(=O)O)c(O)c(S(=O)(=O)O)c1	2%	·	-1%	·	·
O=c1cc(-c2ccccc2Cl)oc2cc(O)cc(O)c12	-15%	7%	3%	-10%	7
CCOC(=O)C1CCN(c2nc3ccccc3nc2C(C#N)C(=O)NCCc2ccccc2)CC1 (stereo not given)	-10%	14µM*	-13%	-5%[15.4 µM]	·
SMILES	aGlu spleen mod	GAA glycogen mod	aGal spleen mod	GAA inh	GLA inh pH 4.5
Nc1ccc(NC(=O)NC2CCCCC2)cc1	0%	18µM*	-3%	9%	0
O=C(CSc1nc2ccccc2o1)N/N=C/c1ccc(O)c(O)c1	-2%	?	11%	·	2
O=C(NNC(=S)NC1CCCCC1)c1ccc(Cl)s1	-14%	50µM*	3%	?	0
Oc1ccc(N2CCN(c3nc(-c4cccs4)nc4ccccc34)CC2)cc1	-6%	25µM*	-5%	·	4
COCc1cc(O)c(O)c(O)c1-c1c(COC)cc(O)c(O)c1O	-2%	·	5%	·	·
CC(=O)N1CCN(c2ccc(NCc3cccc4ccccc34)cc2)CC1	·	-16%[15.3 µM]	·	·	·
Cc1[nH]n(C(C)(C)C)c(=O)c1Sc1ccccc1	-1%	16µM*	4%	1%	9
CCOC(=O)/C(=N\Nc1ccc(OC)cc1)c1csc(Nc2ccccc2)n1	-6%	25µM*	0%	-3%	0
Oc1ccc(N2CCN(Cc3nc4ccccc4[nH]3)CC2)cc1	·	8.9µM*	·	·	·
CN1C/C(=C/c2ccc(B(O)O)cc2)C(=O)/C(=C/c2ccc(B(O)O)cc2)C1	4%	·	-3%	·	·
Oc1ccccc1Nc1nc(NCc2ccco2)c2ccccc2n1	-11%	11µM*	3%	·	-11
C=CC[n+]1c(-c2ccc(OC)cc2)csc1NNC(=O)Nc1ccccc1	2%	20µM*	6%	-10%	1
Cc1cc(/C=C/c2ccc3cc(N(C)C)ccc3[n+]2C)c(C)n1-c1ccccc1	-7%	·	2%	·	-7
Oc1ccc(/C=N/Nc2nccnc2Cl)c(O)c1	-2%	11µM*	-2%	-4%	2
O=C(NNC(=S)Nc1ccc(Br)cc1)c1cccnc1	·	50µM*	·	·	·
CCCCCCCCCCCC	4%	·	-1%	·	·
COc1cc2cc3c4c(cc(OC)c(OC)c4c2cc1OC)CCN3C	16%	·	?	·	-15
Nc1nc(C2CCOCC2)cs1	0%	6%	1%	·	2
Cc1ccc(NC(=O)Nc2sc(=S)n(C)c2C)cc1	-7%	25µM*	-6%	0%	5
Cc1cc(S(=O)(=O)Nc2c(C(=O)O)[nH]c3ccccc23)ccc1F	-7%	2.2µM*	-13%	2%	-1
O=C(O)c1ccc(O)c(O)c1	-10%	5µM*	-15%	-13%	2
CCOC(=O)c1oc2c(O)c(O)ccc2c(=O)c1-c1nncn1-c1ccccc1	-6%	35µM*	0%	-12%	-8
CN1c2ccccc2C(C)(C)C12C=Cc1cc(O)ccc1O2 (stereo not given)	-11%	12µM*	5%	0%	-20
O=c1oc2ccccc2c(Nc2ccc(O)cc2)c1[N+](=O)[O-]	-10%	3.5µM*	-2%	-7%	6

Assay outcomes (PubChem)
